Compound activity (PubChem)
IMPase inh: cell-permeable inhibitors of inositol monophosphatase (IMPase). 120,000 tested, under 10 active. inhibition (IP1 accumulation), % at 46.1 µM. CHO-M1 cells, IP1 accumulation, HTRF TR-FRET ratio. P97697; active means well fitted curve in the direction sought with a large enough effect in the signal ratio, not every such curve was filed as active; inconclusive means small, poorly fitted or top-dose-only effect, or a change in a side signal; inactive means no such curve, though single readings can be large or run the other way; the % refers to the signal ratio;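 further: cells stimulated with carbachol in lithium chloride buffer; plate controls were DMSO basal wells for no effect and reference inhibitor wells for full effect; higher means more IMPase inhibition seen as more IP1 and lower FRET ratio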
Target sequence (P97697 whole entry, looked up): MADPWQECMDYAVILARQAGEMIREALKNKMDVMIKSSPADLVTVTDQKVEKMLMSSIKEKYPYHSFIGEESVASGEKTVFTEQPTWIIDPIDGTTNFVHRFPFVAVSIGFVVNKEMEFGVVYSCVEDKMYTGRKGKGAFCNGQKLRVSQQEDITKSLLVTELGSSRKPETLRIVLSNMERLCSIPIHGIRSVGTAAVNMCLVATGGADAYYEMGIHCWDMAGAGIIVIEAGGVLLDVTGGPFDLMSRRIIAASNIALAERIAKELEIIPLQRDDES
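Elevated IP1 in lysates lowers TR-FRET signal (665/620 ratio and 620 channel reported). Cells were CHO-M1, given carbachol (50 uM as added) plus 50mM LiCl, pH 7.4, 30 min, 37C; compounds titrated up to 46 uM; AC50 by Hill equation.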
HPGD inh: HPGD (human) dehydrogenase inhibition | Potency, µM, for the others: at the highest dose activity change, negative = inhibition, most hits filed as inhibitors | 150,000 tested, 4.3% active | purified HPGD, NADH fluorescence kinetic, PGE2 substrate; active means well fitted inhibition curve with a large enough effect, not every such curve was filed as active; inconclusive means small, poorly fitted or top-dose-only effect, or another doubt; inactive means no such curve, though single readings can be large or run the other way; further: potency means the concentration at half of the fitted maximal effect
Target sequence (P15428 whole entry, looked up): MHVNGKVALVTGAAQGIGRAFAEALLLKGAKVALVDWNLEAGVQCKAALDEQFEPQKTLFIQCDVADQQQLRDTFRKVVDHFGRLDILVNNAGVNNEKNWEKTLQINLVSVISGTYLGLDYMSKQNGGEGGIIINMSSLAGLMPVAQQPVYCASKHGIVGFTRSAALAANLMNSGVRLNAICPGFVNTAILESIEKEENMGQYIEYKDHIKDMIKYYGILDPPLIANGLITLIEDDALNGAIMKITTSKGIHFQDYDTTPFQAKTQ
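20 nM HPGD preincubated 15 min at room temperature with compound in 50 mM Tris-HCl pH 8, 0.01% Tween 20. Started with 1 mM NAD+ and 30 uM prostaglandin E2; NADH fluorescence (360/450 nm) read 5 times over 30-s intervals, last minus first.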
12-hLO inh: blocks human 12-lipoxygenase activity | Potency, µM (series often up to 57.1 µM), for inactives: top-dose activity change, negative = inhibition, actives largely listed as inhibitors | AID 1452 | purified 12-hLO, xylenol orange hydroperoxide absorbance | 150,000 tested, 0.12% active | P18054; further: potency means the concentration at half of the fitted maximal effect; nearly all actives have a fitted effect of over 55% in size
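Lipoxygenase turnover measured by absorbance at 573 and 405 nm after Fe-XO development. Human 12hLO 150 nM, arachidonate 40 uM, pH 7.0 Hepes buffer with detergent; 15 min compound preincubation, 30 min reaction.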
NPSR antagonist: antagonists of human neuropeptide S receptor cAMP signaling. Q6W5P4. CHO-NPSR cells, cAMP TR-FRET, antagonist mode. Potency, µM (titrated, usually from 38.3 µM), for the others: at the highest dose activity change, negative = inhibition, hits mostly inhibitors. 220,000 tested, 1% active. AID 1461; further: potency means the concentration at half of the fitted maximal effect; nearly all actives have a fitted effect of over 50% in size
ALDH1A1 block: inhibitors of human aldehyde dehydrogenase 1A1 | P00352 | Purified ALDH1A1, NADH fluorescence, propionaldehyde substrate | Potency, µM (top dose mostly 75.3 µM), for the others: at the top dose activity, negative = inhibition, actives largely listed as inhibitors | 220,000 tested, 7.3% active | AID 1030; active means well fitted inhibition curve with a large enough effect, not every such curve was filed as active; inconclusive means small, poorly fitted or top-dose-only effect, or another doubt; inactive means no such curve, though single readings can be large or run the other way;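 further: potency means the concentration at half of the fitted maximal effect; plate controls were no enzyme wells and a reference inhibitor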
IMPase Li cell: membrane-permeable IMPase blocker, potentiated with lithium. 210,000 tested, 0.35% active. Potency, µM (top dose mostly 59.4 µM), inactives show top-dose activity, negative = IMPase inhibition, hits mostly inhibitors. AID 1457. CHO-M1 cells, IP1 TR-FRET (IP-One), carbachol + lithium;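 further: IP1 builds up when IMPase is blocked and the TR-FRET signal falls; potency means the concentration at half of the fitted maximal effect; plate controls were basal vehicle for no effect and high inhibitor control for full effect; nearly all actives have a fitted effect of over 50% in size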
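IP1 accumulation measured by competitive TR-FRET in lysed CHO-M1 cells after 30 min compound exposure at 37C, with a small lithium addition to potentiate weak responses. Hill-equation AC50 from ratio and donor-channel data.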
* hit, by the source's call; [ ] = remark or other dose. An excerpt weighted towards active compounds, which were near 8.9% of everything screened. Unless noted, the call rests on the fitted dose curve; in most records, active means well fitted curve in the direction sought with a large enough effect; inconclusive means small, poorly fitted or top-dose-only effect, or another doubt; inactive means no such curve, though single readings can be large; an effect the other way counts as inactive or inconclusive. Unless noted, on the % scale 0 is the no-effect control and ±100 the full control effect.

How did CC(C)c1ccc(NCCC(=O)c2cccs2)cc1 do in these assays?
HPGD inh: -11%; 12-hLO inh: -4%; NPSR antagonist: -26%; ALDH1A1 block: 2.8µM*; IMPase Li cell: 0%

What do the screens show for `Clc1ccc2nc(SCc3nnc(-c4ccccc4)o3)[nH]c2c1`?
IMPase inh: -6; HPGD inh: 18µM*; 12-hLO inh: -11%; NPSR antagonist: -4%[46.1 µM]; ALDH1A1 block: 11µM*; IMPase Li cell: -20%[38.3 µM]

Results for CCn1c(CCC(=O)Nc2nc3c(s2)CCCC3)nc2cc(S(=O)(=O)N(C)C)ccc21 ?
IMPase inh: 3; HPGD inh: -7%; 12-hLO inh: -1%; NPSR antagonist: -25%[46.1 µM]; ALDH1A1 block: 16µM*; IMPase Li cell: 15%[38.3 µM]

Results for CCCCC1=CC2=C(c3ccco3)C(=O)C(C)(OC(=O)c3ccc(OC)cc3)C(=O)C2=CN1Cc1ccc2c(c1)OCO2 (centres undefined) ?
HPGD inh: -8%; 12-hLO inh: -16%[11.4 µM]; NPSR antagonist: -15%; ALDH1A1 block: 3.5µM*; IMPase Li cell: -19%

Results for CCN1C(=O)c2cccc3c(S(=O)(=O)NCc4ccco4)ccc1c23 ?
IMPase inh: -2; HPGD inh: -6%; 12-hLO inh: 0%; NPSR antagonist: -3%[46.1 µM]; ALDH1A1 block: inconclusive; IMPase Li cell: 1%

How did O=C(c1cccc(Cl)c1)N1CCC(c2nc3ccccc3[nH]2)CC1 do in these assays?
NPSR antagonist: 15%; ALDH1A1 block: -6%; IMPase Li cell: 1%

Results for Cc1cc(NC(=O)c2cccc(S(=O)(=O)N3CCCC3)c2)no1 ?
IMPase inh: -4; HPGD inh: -16%; 12-hLO inh: 3%; NPSR antagonist: -3%[46.1 µM]; ALDH1A1 block: 35µM*; IMPase Li cell: 15%

Results for Cc1ccc(C2=[N+]([O-])C(C)(C)CC2)cc1 ?
IMPase inh: -6; HPGD inh: -3%; 12-hLO inh: -2%; NPSR antagonist: 7%[46.1 µM]; ALDH1A1 block: 5%; IMPase Li cell: 18%[38.3 µM]

How did COc1ccc(C(=O)[C@H](Br)[C@H](Br)C(=O)O)cc1 do in these assays?
HPGD inh: -13%; 12-hLO inh: -3%[11.4 µM]; ALDH1A1 block: 0.28µM*; IMPase Li cell: 9%

What do the screens show for `CC(NC(=O)c1ccc(Cl)c(Cl)c1)c1ccc(-c2ccccc2)cc1` (centres undefined)?
NPSR antagonist: -15%

What do the screens show for `CSc1nnc(-c2ccccc2N=Cc2c(C)[nH]n(-c3ccc4ccccc4c3)c2=O)c(=O)[nH]1`?
IMPase inh: 2; HPGD inh: 18µM*; 12-hLO inh: inconclusive; NPSR antagonist: -16%[46.1 µM]; ALDH1A1 block: inconclusive; IMPase Li cell: 20%[38.3 µM]

How did Cc1ccc(C)c(OCCn2cc(/C=C(\C#N)C(=O)NCC3CCCO3)c3ccccc32)c1 (centres undefined) do in these assays?
HPGD inh: inconclusive; 12-hLO inh: -1%; NPSR antagonist: -32%; ALDH1A1 block: inconclusive; IMPase Li cell: 6%

Results for CC1CN(S(=O)(=O)c2ccc(Cl)c(C(F)(F)F)c2)CC(C)O1 (centres undefined) ?
IMPase inh: 5; HPGD inh: -6%; 12-hLO inh: 2%; NPSR antagonist: 4%[46.1 µM]; ALDH1A1 block: -2%; IMPase Li cell: 10µM*

How did N#Cc1c(NC(=O)c2cnn3cccnc23)sc2c1CCCC2 do in these assays?
NPSR antagonist: -5%; ALDH1A1 block: 13µM*; IMPase Li cell: 0%

What do the screens show for `CC(C)CCn1nnnc1CN1CCN(C(c2ccccc2)c2ccccc2)CC1`?
NPSR antagonist: inconclusive; ALDH1A1 block: 14µM*; IMPase Li cell: 9%

Results for Cc1ccccc1-n1nnnc1-c1ccccc1 ?
IMPase inh: 2; HPGD inh: -13%; 12-hLO inh: -3%; NPSR antagonist: -1%[46.1 µM]; ALDH1A1 block: 4.5µM*; IMPase Li cell: 1%[38.3 µM]

What do the screens show for `O=C(O)c1ccccc1NC(=S)NC(=O)c1sc2ccccc2c1Cl`?
NPSR antagonist: -30%; ALDH1A1 block: inconclusive; IMPase Li cell: inconclusive
